{"source": "the supplement of paper PMC10849652", "note": "The full data set covers some 8,800 targets. This sample favours those with a hit. About 0.5% of all pairs of compound and target were hits. Values without a mark were called inactive.", "data": [{"compound": "NCC(=O)Nc1ccc(-n2nc(C(F)(F)F)cc2-c2ccc3c(ccc4ccccc43)c2)cc1", "assay": "log2 fold change, soluble protein after heating vs DMSO (PISA); higher = thermal stabilisation; K562 lysate, 10 uM; active = over 0.2 and 3.5 SD of the protein, either way, in both replicates (recomputed)", "in_short": "(§1)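 Following dounce homogenisation of K562 pellets in PBS pH 7.4 with 1 mM MgCl2, crude extract at 1 mg/mL protein was incubated for 30 min with 10 μM compound. Aliquots were then heated for 3 min over 48°C-58°C and pooled, NP-40 was added to 0.5% at 4°C, and soluble protein was recovered as the supernatant at 21,000xg for 90 min. Channel-sum-equalised TMTpro 16plex LC-MS/MS quantified this protein. Each value, from duplicates, is a log-two fold change in thermal stability relative to solvent controls.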", "values": [{"target": "WDR3 (UniProt Q9UNX4)", "log2 fold change": -0.031}, {"target": "VANGL1 (UniProt Q8TAA9)", "log2 fold change": -0.04}, {"target": "ZMYM1 (UniProt Q5SVZ6)", "log2 fold change": -0.014}, {"target": "UTP3 (UniProt Q9NQZ2)", "sequence (Q9NQZ2 whole entry, looked up)": "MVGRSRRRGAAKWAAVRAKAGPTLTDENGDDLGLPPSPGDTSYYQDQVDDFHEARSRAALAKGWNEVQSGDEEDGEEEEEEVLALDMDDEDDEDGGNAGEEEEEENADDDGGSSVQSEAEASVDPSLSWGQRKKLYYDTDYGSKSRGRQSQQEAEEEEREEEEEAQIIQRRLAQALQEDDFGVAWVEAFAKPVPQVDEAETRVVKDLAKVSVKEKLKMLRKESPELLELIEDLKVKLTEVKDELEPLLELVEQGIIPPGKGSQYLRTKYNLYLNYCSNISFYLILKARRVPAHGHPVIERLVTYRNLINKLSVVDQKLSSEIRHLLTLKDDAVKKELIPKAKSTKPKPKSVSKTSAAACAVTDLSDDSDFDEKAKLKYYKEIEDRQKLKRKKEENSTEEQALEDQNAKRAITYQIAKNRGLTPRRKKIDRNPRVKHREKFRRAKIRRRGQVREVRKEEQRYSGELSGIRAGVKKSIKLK", "log2 fold change": "0.307 (active)"}, {"target": "XPNPEP1 isoform 3 (UniProt Q9NQW7)", "log2 fold change": 0.006}, {"target": "XPOT (UniProt O43592)", "log2 fold change": -0.012}, {"target": "WDR77 (UniProt Q9BQA1)", "log2 fold change": -0.052}, {"target": "USP22 (UniProt Q9UPT9)", "log2 fold change": -0.069}, {"target": "WRB (UniProt O00258)", "log2 fold change": 0.082}, {"target": "UPF3B (UniProt Q9BZI7)", "sequence (Q9BZI7 whole entry, looked up)": "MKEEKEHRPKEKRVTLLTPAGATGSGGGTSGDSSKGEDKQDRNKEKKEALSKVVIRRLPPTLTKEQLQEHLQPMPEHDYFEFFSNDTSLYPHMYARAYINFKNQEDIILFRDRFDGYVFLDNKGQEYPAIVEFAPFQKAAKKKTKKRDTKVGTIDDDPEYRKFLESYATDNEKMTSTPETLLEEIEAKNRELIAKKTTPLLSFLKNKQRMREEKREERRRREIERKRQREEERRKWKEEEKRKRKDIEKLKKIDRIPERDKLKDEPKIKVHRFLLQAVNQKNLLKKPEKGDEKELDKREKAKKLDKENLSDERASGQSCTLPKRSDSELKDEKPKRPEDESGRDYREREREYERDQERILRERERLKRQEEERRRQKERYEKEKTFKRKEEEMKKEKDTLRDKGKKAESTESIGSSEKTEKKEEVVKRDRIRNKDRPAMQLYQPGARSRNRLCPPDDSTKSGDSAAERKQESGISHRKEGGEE", "log2 fold change": 0.022}, {"target": "VPS28 (UniProt Q9UK41)", "sequence (Q9UK41 whole entry, looked up)": "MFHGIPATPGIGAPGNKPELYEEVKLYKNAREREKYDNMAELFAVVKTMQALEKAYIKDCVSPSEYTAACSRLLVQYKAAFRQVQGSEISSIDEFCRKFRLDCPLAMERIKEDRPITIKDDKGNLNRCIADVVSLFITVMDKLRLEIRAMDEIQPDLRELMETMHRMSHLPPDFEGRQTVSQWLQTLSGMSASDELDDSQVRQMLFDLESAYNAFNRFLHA", "log2 fold change": 0.03}, {"target": "VPS4A (UniProt Q9UN37)", "log2 fold change": -0.026}, {"target": "USP16 (UniProt Q9Y5T5)", "log2 fold change": 0.019}, {"target": "VRK2 (UniProt Q86Y07)", "sequence (Q86Y07 whole entry, looked up)": "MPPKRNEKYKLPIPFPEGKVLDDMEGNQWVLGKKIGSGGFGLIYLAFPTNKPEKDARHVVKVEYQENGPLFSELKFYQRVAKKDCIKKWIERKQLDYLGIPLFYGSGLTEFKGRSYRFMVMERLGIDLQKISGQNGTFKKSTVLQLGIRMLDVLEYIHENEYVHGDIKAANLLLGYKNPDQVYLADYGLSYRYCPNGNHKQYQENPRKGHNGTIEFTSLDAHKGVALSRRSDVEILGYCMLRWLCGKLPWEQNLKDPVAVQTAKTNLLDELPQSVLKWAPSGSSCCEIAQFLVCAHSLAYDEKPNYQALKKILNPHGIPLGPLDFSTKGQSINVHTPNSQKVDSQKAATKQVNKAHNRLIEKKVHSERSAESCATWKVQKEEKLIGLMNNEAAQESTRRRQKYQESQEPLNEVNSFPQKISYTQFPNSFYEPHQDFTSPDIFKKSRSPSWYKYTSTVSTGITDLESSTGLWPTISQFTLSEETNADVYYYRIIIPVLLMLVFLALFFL", "log2 fold change": -0.158}, {"target": "WDR6 (UniProt Q9NNW5)", "log2 fold change": 0.012}, {"target": "USP34 (UniProt Q70CQ2)", "log2 fold change": 0.005}, {"target": "XPO1 (UniProt O14980)", "log2 fold change": 0.009}, {"target": "VAV3 isoform 4 (UniProt Q9UKW4)", "log2 fold change": 0.128}, {"target": "UQCC2 (UniProt Q9BRT2)", "log2 fold change": -0.019}, {"target": "USP3 (UniProt Q9Y6I4)", "log2 fold change": 0.015}, {"target": "ULK3 isoform 4 (UniProt Q6PHR2)", "sequence (Q6PHR2 whole entry, looked up)": "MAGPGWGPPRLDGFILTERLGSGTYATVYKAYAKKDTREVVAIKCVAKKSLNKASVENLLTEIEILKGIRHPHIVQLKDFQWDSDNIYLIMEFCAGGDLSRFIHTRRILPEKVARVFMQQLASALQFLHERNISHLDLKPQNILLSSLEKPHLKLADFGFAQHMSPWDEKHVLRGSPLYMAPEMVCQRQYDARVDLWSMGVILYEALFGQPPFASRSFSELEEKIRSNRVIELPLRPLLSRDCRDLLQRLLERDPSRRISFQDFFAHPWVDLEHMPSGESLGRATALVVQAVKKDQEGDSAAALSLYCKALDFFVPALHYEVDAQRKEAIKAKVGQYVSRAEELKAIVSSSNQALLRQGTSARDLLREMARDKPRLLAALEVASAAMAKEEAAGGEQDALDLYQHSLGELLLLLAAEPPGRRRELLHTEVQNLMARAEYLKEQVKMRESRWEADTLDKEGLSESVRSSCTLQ", "log2 fold change": -0.102}, {"target": "ZDHHC18 (UniProt Q9NUE0)", "log2 fold change": -0.064}, {"target": "UQCRC2 (UniProt P22695)", "sequence (P22695 whole entry, looked up)": "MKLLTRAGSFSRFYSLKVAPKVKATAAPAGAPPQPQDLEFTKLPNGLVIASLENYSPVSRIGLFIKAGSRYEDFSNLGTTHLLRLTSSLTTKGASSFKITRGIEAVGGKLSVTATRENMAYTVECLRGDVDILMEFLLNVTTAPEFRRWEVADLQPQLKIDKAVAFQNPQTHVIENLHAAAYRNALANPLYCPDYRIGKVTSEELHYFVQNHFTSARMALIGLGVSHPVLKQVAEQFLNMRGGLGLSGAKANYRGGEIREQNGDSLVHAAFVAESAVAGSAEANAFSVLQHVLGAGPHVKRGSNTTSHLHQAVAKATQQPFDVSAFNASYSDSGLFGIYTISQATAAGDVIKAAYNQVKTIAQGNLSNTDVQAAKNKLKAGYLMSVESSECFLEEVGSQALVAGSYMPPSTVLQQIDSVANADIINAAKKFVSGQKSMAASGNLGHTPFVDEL", "log2 fold change": 0.01}, {"target": "WDR7 (UniProt Q9Y4E6)", "sequence (Q9Y4E6 whole entry, looked up)": "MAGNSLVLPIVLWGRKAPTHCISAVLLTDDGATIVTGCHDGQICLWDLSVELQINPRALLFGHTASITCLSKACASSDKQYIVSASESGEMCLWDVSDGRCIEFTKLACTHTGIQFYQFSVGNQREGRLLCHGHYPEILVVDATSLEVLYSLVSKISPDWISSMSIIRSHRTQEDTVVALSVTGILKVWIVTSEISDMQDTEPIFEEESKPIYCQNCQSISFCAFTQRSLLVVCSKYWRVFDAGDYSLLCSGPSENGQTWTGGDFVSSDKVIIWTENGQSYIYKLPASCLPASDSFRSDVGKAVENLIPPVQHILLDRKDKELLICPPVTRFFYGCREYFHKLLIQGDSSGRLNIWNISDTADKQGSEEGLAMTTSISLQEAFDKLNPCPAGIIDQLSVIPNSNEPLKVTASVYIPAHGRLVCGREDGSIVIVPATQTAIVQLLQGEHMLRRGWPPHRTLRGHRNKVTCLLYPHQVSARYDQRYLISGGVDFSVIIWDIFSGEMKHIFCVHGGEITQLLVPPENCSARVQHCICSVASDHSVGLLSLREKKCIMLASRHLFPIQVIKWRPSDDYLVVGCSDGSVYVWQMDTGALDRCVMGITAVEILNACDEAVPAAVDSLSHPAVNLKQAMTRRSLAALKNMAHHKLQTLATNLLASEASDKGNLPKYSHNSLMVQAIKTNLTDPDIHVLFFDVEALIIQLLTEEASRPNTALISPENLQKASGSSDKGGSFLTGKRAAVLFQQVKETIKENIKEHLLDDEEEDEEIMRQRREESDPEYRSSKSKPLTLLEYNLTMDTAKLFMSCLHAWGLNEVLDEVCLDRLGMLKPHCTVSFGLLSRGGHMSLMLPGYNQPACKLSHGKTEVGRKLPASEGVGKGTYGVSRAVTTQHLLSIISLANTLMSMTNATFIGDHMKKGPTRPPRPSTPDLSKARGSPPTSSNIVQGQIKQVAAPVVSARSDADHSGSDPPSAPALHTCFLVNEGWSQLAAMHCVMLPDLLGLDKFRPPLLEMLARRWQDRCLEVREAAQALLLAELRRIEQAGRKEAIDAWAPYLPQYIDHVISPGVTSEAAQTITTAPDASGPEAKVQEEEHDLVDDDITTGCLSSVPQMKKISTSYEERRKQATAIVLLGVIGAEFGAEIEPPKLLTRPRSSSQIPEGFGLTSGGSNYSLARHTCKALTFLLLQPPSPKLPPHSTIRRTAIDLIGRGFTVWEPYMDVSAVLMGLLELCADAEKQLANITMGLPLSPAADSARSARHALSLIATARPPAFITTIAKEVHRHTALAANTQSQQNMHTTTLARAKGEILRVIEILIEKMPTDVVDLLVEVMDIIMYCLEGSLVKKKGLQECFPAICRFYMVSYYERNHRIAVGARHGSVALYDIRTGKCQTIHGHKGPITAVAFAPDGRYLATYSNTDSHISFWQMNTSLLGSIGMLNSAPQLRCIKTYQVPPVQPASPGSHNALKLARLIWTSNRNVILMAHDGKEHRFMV", "log2 fold change": -0.01}, {"target": "YLPM1 (UniProt P49750)", "log2 fold change": 0.013}, {"target": "WAC (UniProt Q9BTA9)", "log2 fold change": 0.011}, {"target": "UXT isoform 2 (UniProt Q9UBK9)", "log2 fold change": -0.003}, {"target": "VAV1 (UniProt P15498)", "sequence (P15498 whole entry, looked up)": "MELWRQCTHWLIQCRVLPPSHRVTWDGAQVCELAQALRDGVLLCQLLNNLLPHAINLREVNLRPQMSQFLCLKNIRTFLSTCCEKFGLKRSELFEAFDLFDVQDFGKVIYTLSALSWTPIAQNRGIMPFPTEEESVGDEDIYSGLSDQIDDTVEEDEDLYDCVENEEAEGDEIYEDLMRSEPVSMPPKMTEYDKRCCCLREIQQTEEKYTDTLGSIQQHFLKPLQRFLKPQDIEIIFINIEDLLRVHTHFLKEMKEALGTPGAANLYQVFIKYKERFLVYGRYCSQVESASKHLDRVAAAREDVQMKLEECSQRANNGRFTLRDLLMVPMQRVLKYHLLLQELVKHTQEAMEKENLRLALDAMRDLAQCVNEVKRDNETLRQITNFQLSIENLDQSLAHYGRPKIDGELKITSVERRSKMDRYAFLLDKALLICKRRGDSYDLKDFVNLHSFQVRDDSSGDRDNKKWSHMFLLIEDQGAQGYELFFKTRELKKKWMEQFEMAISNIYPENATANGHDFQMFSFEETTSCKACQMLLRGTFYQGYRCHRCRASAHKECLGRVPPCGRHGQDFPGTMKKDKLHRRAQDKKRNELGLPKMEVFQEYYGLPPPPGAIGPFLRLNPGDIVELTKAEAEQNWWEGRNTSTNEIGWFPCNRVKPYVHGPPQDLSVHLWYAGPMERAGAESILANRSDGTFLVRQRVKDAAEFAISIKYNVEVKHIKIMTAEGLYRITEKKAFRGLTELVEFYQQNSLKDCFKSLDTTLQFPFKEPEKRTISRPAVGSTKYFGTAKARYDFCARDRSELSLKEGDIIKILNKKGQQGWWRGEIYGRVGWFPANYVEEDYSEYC", "log2 fold change": -0.003}, {"target": "VPS11 (UniProt Q9H270)", "log2 fold change": 0.023}, {"target": "VPS39 (UniProt Q96JC1)", "log2 fold change": 0.009}]}, {"compound": "O=C(CCCCCCC(=O)Nc1ccccc1)NO [vorinostat]", "assay": "log2 fold change, soluble protein after heating vs DMSO (PISA); higher = thermal stabilisation; K562 lysate, 10 uM; active = over 0.2 and 3.5 SD of the protein, either way, in both replicates (recomputed)", "in_short": "as §1", "values": [{"target": "WDR3 (UniProt Q9UNX4)", "log2 fold change": "-0.255 (active)"}, {"target": "VANGL1 (UniProt Q8TAA9)", "log2 fold change": 0.085}, {"target": "ZMYM1 (UniProt Q5SVZ6)", "log2 fold change": -0.202}, {"target": "UTP3 (UniProt Q9NQZ2)", "log2 fold change": 0.143}, {"target": "XPNPEP1 isoform 3 (UniProt Q9NQW7)", "log2 fold change": -0.068}, {"target": "XPOT (UniProt O43592)", "log2 fold change": "-0.656 (active)"}, {"target": "WDR77 (UniProt Q9BQA1)", "log2 fold change": -0.067}, {"target": "USP22 (UniProt Q9UPT9)", "log2 fold change": "-0.323 (active)"}, {"target": "WRB (UniProt O00258)", "log2 fold change": 0.131}, {"target": "UPF3B (UniProt Q9BZI7)", "log2 fold change": 0.075}, {"target": "VPS28 (UniProt Q9UK41)", "log2 fold change": "-0.37 (active)"}, {"target": "VPS4A (UniProt Q9UN37)", "log2 fold change": "-0.356 (active)"}, {"target": "USP16 (UniProt Q9Y5T5)", "log2 fold change": "-0.272 (active)"}, {"target": "VRK2 (UniProt Q86Y07)", "log2 fold change": -0.166}, {"target": "WDR6 (UniProt Q9NNW5)", "log2 fold change": "-0.321 (active)"}, {"target": "USP34 (UniProt Q70CQ2)", "log2 fold change": "-0.208 (active)"}, {"target": "XPO1 (UniProt O14980)", "log2 fold change": "-0.233 (active)"}, {"target": "VAV3 isoform 4 (UniProt Q9UKW4)", "log2 fold change": -0.358}, {"target": "UQCC2 (UniProt Q9BRT2)", "log2 fold change": 0.121}, {"target": "USP3 (UniProt Q9Y6I4)", "log2 fold change": "-0.469 (active)"}, {"target": "ULK3 isoform 4 (UniProt Q6PHR2)", "log2 fold change": -0.05}, {"target": "ZDHHC18 (UniProt Q9NUE0)", "log2 fold change": -0.162}, {"target": "UQCRC2 (UniProt P22695)", "log2 fold change": 0.123}, {"target": "WDR7 (UniProt Q9Y4E6)", "log2 fold change": "-0.236 (active)"}, {"target": "YLPM1 (UniProt P49750)", "log2 fold change": -0.126}, {"target": "WAC (UniProt Q9BTA9)", "log2 fold change": "-0.309 (active)"}, {"target": "UXT isoform 2 (UniProt Q9UBK9)", "log2 fold change": 0.037}, {"target": "VAV1 (UniProt P15498)", "log2 fold change": "-0.268 (active)"}, {"target": "VPS11 (UniProt Q9H270)", "log2 fold change": "-0.509 (active)"}, {"target": "VPS39 (UniProt Q96JC1)", "log2 fold change": -0.194}]}, {"compound": "O=C(O)c1ccc2c(c1)nc(Nc1cccc(Cl)c1)c1ccncc12 [silmitasertib]", "assay": "log2 fold change, soluble protein after heating vs DMSO (PISA); higher = thermal stabilisation; K562 lysate, 10 uM; active = over 0.2 and 3.5 SD of the protein, either way, in both replicates (recomputed)", "in_short": "as §1", "values": [{"target": "WDR3 (UniProt Q9UNX4)", "log2 fold change": 0.044}, {"target": "VANGL1 (UniProt Q8TAA9)", "log2 fold change": 0.159}, {"target": "ZMYM1 (UniProt Q5SVZ6)", "log2 fold change": 0.042}, {"target": "UTP3 (UniProt Q9NQZ2)", "log2 fold change": 0.022}, {"target": "XPNPEP1 isoform 3 (UniProt Q9NQW7)", "log2 fold change": -0.001}, {"target": "XPOT (UniProt O43592)", "log2 fold change": 0.035}, {"target": "WDR77 (UniProt Q9BQA1)", "log2 fold change": 0.041}, {"target": "USP22 (UniProt Q9UPT9)", "log2 fold change": -0.045}, {"target": "WRB (UniProt O00258)", "log2 fold change": -0.055}, {"target": "UPF3B (UniProt Q9BZI7)", "log2 fold change": -0.02}, {"target": "VPS28 (UniProt Q9UK41)", "log2 fold change": -0.002}, {"target": "VPS4A (UniProt Q9UN37)", "log2 fold change": 0.059}, {"target": "USP16 (UniProt Q9Y5T5)", "log2 fold change": 0.012}, {"target": "VRK2 (UniProt Q86Y07)", "log2 fold change": -0.022}, {"target": "WDR6 (UniProt Q9NNW5)", "log2 fold change": 0.01}, {"target": "USP34 (UniProt Q70CQ2)", "log2 fold change": 0.05}, {"target": "XPO1 (UniProt O14980)", "log2 fold change": 0.003}, {"target": "VAV3 isoform 4 (UniProt Q9UKW4)", "log2 fold change": 0.148}, {"target": "UQCC2 (UniProt Q9BRT2)", "log2 fold change": -0.021}, {"target": "USP3 (UniProt Q9Y6I4)", "log2 fold change": -0.026}, {"target": "ULK3 isoform 4 (UniProt Q6PHR2)", "log2 fold change": 0.242}, {"target": "ZDHHC18 (UniProt Q9NUE0)", "log2 fold change": 0.163}, {"target": "UQCRC2 (UniProt P22695)", "log2 fold change": -0.013}, {"target": "WDR7 (UniProt Q9Y4E6)", "log2 fold change": 0.032}, {"target": "YLPM1 (UniProt P49750)", "log2 fold change": -0.011}, {"target": "WAC (UniProt Q9BTA9)", "log2 fold change": -0.031}, {"target": "UXT isoform 2 (UniProt Q9UBK9)", "log2 fold change": -0.039}, {"target": "VAV1 (UniProt P15498)", "log2 fold change": 0}, {"target": "VPS11 (UniProt Q9H270)", "log2 fold change": -0.009}, {"target": "VPS39 (UniProt Q96JC1)", "log2 fold change": 0.01}]}]}
